This is one part of a sample in which the strongest signals are shown more often than they occur.
How the values were obtained:
Test in all cases: glycan array binding signal (z-score within array); higher = stronger binding
Conditions in all cases: glycan notation: IUPAC condensed, linker removed
[1] = target: GalNAc(b1-4)Gal(b1-4)Glc
In short: (§1)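 Arrays were curated from the Consortium for Functional Glycomics database, 3228 in total, and kept only where the protein sequence was available. Binding is expressed as a within-array Z-score. This score was averaged across arrays of the same protein sequence at different concentrations or buffers and across linkers, and negative values can be read as non-binding.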

[2] = target: GalNAc(b1-4)GlcNAc
In short: as §1

[3] = target: GalNAc(b1-4)GlcNAc(b1-3)GalNAc(b1-4)GlcNAc
In short: as §1

[4] = target: GlcNAc(b1-2)Man(a1-3)[GlcNAc(b1-2)Man(a1-6)]Man(b1-4)GlcNAc(b1-4)[Fuc(a1-6)]GlcNAc
In short: as §1

[5] = target: GlcNAc(b1-2)[GlcNAc(b1-6)]Man(a1-6)[GlcNAc(b1-2)Man(a1-3)]Man(b1-4)GlcNAc(b1-4)[Fuc(a1-6)]GlcNAc
In short: as §1

[6] = target: GlcNAc(b1-3)Gal(b1-4)GlcNAc(b1-2)[GlcNAc(b1-3)Gal(b1-4)GlcNAc(b1-6)]Man(a1-6)[GlcNAc(b1-3)Gal(b1-4)GlcNAc(b1-2)Man(a1-3)]Man(b1-4)GlcNAc(b1-4)GlcNAc
In short: as §1

[7] = target: GlcNAc(b1-3)Gal(b1-4)GlcNAc(b1-3)Gal(b1-4)GlcNAc(b1-2)Man(a1-3)[GlcNAc(b1-3)Gal(b1-4)GlcNAc(b1-3)Gal(b1-4)GlcNAc(b1-2)Man(a1-6)]Man(b1-4)GlcNAc(b1-4)GlcNAc
In short: as §1

[8] = target: GlcNAc(b1-3)Gal(b1-4)GlcNAc(b1-3)Gal(b1-4)GlcNAc(b1-3)Gal(b1-4)GlcNAc(b1-3)Gal(b1-4)GlcNAc(b1-2)[GlcNAc(b1-3)Gal(b1-4)GlcNAc(b1-3)Gal(b1-4)GlcNAc(b1-3)Gal(b1-4)GlcNAc(b1-3)Gal(b1-4)GlcNAc(b1-6)]Man(a1-6)[GlcNAc(b1-3)Gal(b1-4)GlcNAc(b1-3)Gal(b1-4)GlcNAc(b1-3)Gal(b1-4)GlcNAc(b1-3)Gal(b1-4)GlcNAc(b1-2)Man(a1-3)]Man(b1-4)GlcNAc(b1-4)[Fuc(a1-6)]GlcNAc
In short: as §1

[9] = target: GlcNAc(b1-6)GalNAc
In short: as §1

[10] = target: Neu5Ac(a2-3)Gal(b1-3)GlcNAc(b1-2)Man(a1-3)[Neu5Ac(a2-3)Gal(b1-3)GlcNAc(b1-2)Man(a1-6)]Man(b1-4)GlcNAc(b1-4)GlcNAc
In short: as §1

[11] = target: Neu5Ac(a2-3)Gal(b1-3)[Fuc(a1-4)]GlcNAc(b1-3)Gal(b1-3)[Fuc(a1-4)]GlcNAc
In short: as §1

[12] = target: Neu5Ac(a2-3)Gal(b1-4)GlcNAc(b1-2)Man(a1-3)[Neu5Ac(a2-3)Gal(b1-4)GlcNAc(b1-2)Man(a1-6)]Man(b1-4)GlcNAc(b1-4)[Fuc(a1-6)]GlcNAc
In short: as §1

[13] = target: Neu5Ac(a2-3)Gal(b1-4)GlcNAc(b1-2)[Neu5Ac(a2-3)Gal(b1-4)GlcNAc(b1-6)]Man(a1-6)[Neu5Ac(a2-3)Gal(b1-4)GlcNAc(b1-2)Man(a1-3)][GlcNAc(b1-4)]Man(b1-4)GlcNAc(b1-4)GlcNAc
In short: as §1

[14] = target: Neu5Ac(a2-3)Gal(b1-4)[Fuc(a1-3)]GlcNAc(b1-3)Gal
In short: as §1

[15] = target: Neu5Ac(a2-3)Gal(b1-4)[Fuc(a1-3)]GlcNAc6S
In short: as §1

[16] = target: Neu5Ac(a2-3)[GalNAc(b1-4)]Gal(b1-4)GlcNAc
In short: as §1

[17] = target: Neu5Ac(a2-6)Gal
In short: as §1

[18] = target: Neu5Ac(a2-6)Gal(b1-4)GlcNAc(b1-2)Man(a1-3)[Neu5Ac(a2-3)Gal(b1-4)GlcNAc(b1-2)Man(a1-6)]Man(b1-4)GlcNAc(b1-4)GlcNAc
In short: as §1

[19] = target: Neu5Ac(a2-6)Gal(b1-4)GlcNAc(b1-2)Man(a1-6)[Gal(b1-4)GlcNAc(b1-2)Man(a1-3)]Man(b1-4)GlcNAc(b1-4)GlcNAc
In short: as §1

[20] = target: Neu5Ac(a2-6)Gal(b1-4)GlcNAc(b1-3)Gal(b1-4)GlcNAc(b1-3)Gal(b1-4)GlcNAc(b1-2)Man(a1-3)[Neu5Ac(a2-6)Gal(b1-4)GlcNAc(b1-3)Gal(b1-4)GlcNAc(b1-3)Gal(b1-4)GlcNAc(b1-2)Man(a1-6)]GalNAc
In short: as §1

[21] = target: Neu5Ac(a2-6)Gal(b1-4)GlcNAc(b1-6)GalNAc
In short: as §1

[22] = target: Neu5Ac(a2-8)Neu5Ac(a2-3)Gal(b1-3)GalNAc(b1-4)[Neu5Ac(a2-3)]Gal(b1-4)Glc
In short: as §1

[23] = target: Neu5Ac(a2-8)Neu5Ac(a2-3)Gal(b1-4)GlcNAc
In short: as §1

[24] = target: Neu5Ac(a2-8)Neu5Ac(a2-3)[Gal(b1-3)GalNAc(b1-4)]Gal(b1-4)Glc
In short: as §1

[25] = target: Neu5Gc(a2-3)Gal(b1-4)[Fuc(a1-3)]GlcNAc
In short: as §1

[26] = target: Neu5Gc(a2-8)Neu5Gc(a2-3)Gal(b1-4)GlcNAc(b1-3)Gal(b1-4)GlcNAc
In short: as §1

B1: Erv46-EDTA (Saccharomyces cerevisiae), P39727 (protein)
chain: MKFLVNVALVFMVVYISYIYAAAPEHHHHHHDYDIPTTENLYFQGAMDSVVTRPQLVVDRDRHAKLELNMDVTFPSMPCDLVNLDIMDDSGEMQLDILDAGFTMSRLNSEGRPVGDATELHVGGNGDGTAPVNNDPNYCGPCYGAKDQSQNENLAQEEKVCCQDCDAVRSAYLEAGWAFFDGKNIEQCEREGYVSKINEHLNEGCRIKGSAQINRIQGNLHFAPGKPYQNAYGHFHDTSLYDKTSNLNFNHIINHLSFGKPIQSHSKLLGNDKRHGGAVVATSPLDGRQVFPDRNTHFHQFSYFAKIVPTRYEYLDNVVIETAQFSATFHSRPLAGGRDKDHPNTLHVRGGIPGMFVFFEMSPLKVINKEQ
[1]
  glycan array binding signal (z-score): -0.674
[2]
  glycan array binding signal (z-score): 0.697
[3]
  glycan array binding signal (z-score): -0.443
[4]
  glycan array binding signal (z-score): 6.37
[5]
  glycan array binding signal (z-score): 1.14
[6]
  glycan array binding signal (z-score): 2.9
[7]
  glycan array binding signal (z-score): 3.36
[8]
  glycan array binding signal (z-score): 0.589
[9]
  glycan array binding signal (z-score): -0.565
[10]
  glycan array binding signal (z-score): 1.06
[11]
  glycan array binding signal (z-score): -0.483
[12]
  glycan array binding signal (z-score): 0.11
[13]
  glycan array binding signal (z-score): -0.335
[14]
  glycan array binding signal (z-score): -0.531
[15]
  glycan array binding signal (z-score): -0.585
[16]
  glycan array binding signal (z-score): 0.122
[17]
  glycan array binding signal (z-score): -0.121
[18]
  glycan array binding signal (z-score): -0.318
[19]
  glycan array binding signal (z-score): -0.053
[20]
  glycan array binding signal (z-score): 3.54
[21]
  glycan array binding signal (z-score): -0.855
[22]
  glycan array binding signal (z-score): -0.029
[23]
  glycan array binding signal (z-score): -0.501
[24]
  glycan array binding signal (z-score): -0.605
[25]
  glycan array binding signal (z-score): 0.625
[26]
  glycan array binding signal (z-score): -0.449
